Assay [1] can be described thus: Nuclear factor erythroid 2-related factor 2/antioxidant responsive element (Nrf2/ARE) small molecule agonists: qHTS cell viability counter screen in human keratinocytes (AID 1919968; active means well fitted curve in the direction sought with a large enough effect in the repeat runs; an effect the other way counts as inactive or inconclusive; further: nearly all actives have a fitted effect of over 55% in size). An outline of the steps: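 After a 5 h attachment period, ARE-reporter keratinocytes were dosed with compounds in DMSO and then cultured 23 h at 37 C. Cell viability came from CellTiter-Fluor signal read after a further 1 h.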
(qHTS replaces the single test concentration by a dilution series.)

Assay [2] is described as follows: Nuclear factor erythroid 2-related factor 2/antioxidant responsive element (Nrf2/ARE) small molecule agonists: luciferase reporter gene qHTS assay in human keratinocytes (AID 1919969). Further: nearly all actives have a fitted effect of over 35% in size. Background: In a reporter assay the amount or activity of a reporter protein is the signal.
The target in assay [3] is Gonadotropin-releasing hormone receptor (Homo sapiens) (UniProt P30968). The assay is described as follows: Human gonadotropin-releasing hormone receptor (GnRHR) small molecule agonists, calcium flux assay in GnRHR-HEK293 cells (AID 1920063). Further: nearly all actives have a fitted effect of over 35% in size. An outline of the steps: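 We seeded human GnRHR-expressing HEK293 cells for 18 hours, loaded them with calcium dye for an hour at 37 C, added test compounds, and recorded fluorescence intensity kinetically for three minutes.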
Gonadotropin-releasing hormone receptor (Homo sapiens), sequence (P30968 whole entry, looked up): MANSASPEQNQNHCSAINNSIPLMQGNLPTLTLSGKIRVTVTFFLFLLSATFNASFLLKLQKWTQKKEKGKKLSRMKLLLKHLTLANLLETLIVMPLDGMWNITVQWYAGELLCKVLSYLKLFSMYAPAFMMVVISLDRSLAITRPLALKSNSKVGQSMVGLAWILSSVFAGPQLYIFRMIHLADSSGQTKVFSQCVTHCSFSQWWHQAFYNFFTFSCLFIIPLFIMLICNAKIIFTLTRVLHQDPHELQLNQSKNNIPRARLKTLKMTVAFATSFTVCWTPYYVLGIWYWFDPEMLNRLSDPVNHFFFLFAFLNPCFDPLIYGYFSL

For assay [4], the target named is KiSS-1 receptor (Homo sapiens) (UniProt Q969F8). The assay is described as follows: Human kisspeptin (KISS1R) small molecule agonists, calcium flux assay in KISS1R-HEK293 cells (AID 1920064; active means well fitted curve in the direction sought with a large enough effect in the repeat runs; an effect the other way counts as inactive or inconclusive). The method in brief:
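Kinetic calcium assay, 1 s sampling over 3 min at Ex/Em 480/540, in HEK293 cells engineered with human KISS1R; compounds delivered in DMSO after 1 h dye loading.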

Assay [5] is described as follows: G protein-coupled receptor (GPCR) small molecule agonists, calcium flux assay: HEK293 wild type cell line counter screen (AID 1920065). The method in brief:
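Calcium-sensitive dye, loaded 1 h at 37 C into cells cultured 18 h, reports compound-evoked calcium release as fluorescence (Ex/Em 480/540), measured over 3 min. Agonist mode; 15-point titrations, triplicate.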

A short description of assay [6]: p53 small molecule agonists, cell-based qHTS assay with human liver microsomes (AID 1963577). An outline of the steps: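 p53RE-bla cells, 4,000/well, compound added after 5 h, with human liver microsomes 0.5 mg/mL and NADPH 0.5 mg/mL final; 16 h at 37 C, then LiveBLAzer 2 h RT, fluorescence.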
The nature of assay [7]: p53 small molecule agonists, cell-based qHTS assay with rat liver microsomes (AID 1963578). An outline of the steps:
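p53RE-bla cells, 4,000/well, pre-incubated 5 h, then given compounds plus rat liver microsomes (0.5 mg/mL final) and NADPH (0.5 mg/mL final). Incubation 16 h at 37 C; beta-lactamase reporter read by LiveBLAzer fluorescence after 2 h at room temperature.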

Assay [8] can be described thus: p53 small molecule agonists, cell-based qHTS assay with human liver microsomes: qHTS cell viability counter screen (AID 1963579). Further: nearly all actives have a fitted effect of over 45% in size. An outline of the steps: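 p53RE-bla cells, 4,000/well, dosed 5 hours after plating, with human liver microsomes (0.5 mg/mL final) plus NADPH (0.5 mg/mL final), 16 hours at 37 C. Viability read as CellTiter-Glo luminescence after 30 min at room temperature.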

Assay [9] is described as follows: p53 small molecule agonists, cell-based qHTS assay with rat liver microsomes: qHTS cell viability counter screen (AID 1963580). Further: nearly all actives have a fitted effect of over 45% in size. An outline of the steps: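 HCT-116 p53RE-bla, 4,000 cells/well, 5 h pre-incubation; cpd + rat liver microsomes 0.5 mg/mL + NADPH 0.5 mg/mL (final); 16 h, 37 C; CellTiter-Glo, 30 min RT; luminescence.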
Assay [10] is described as follows: p53 small molecule agonists, cell-based qHTS assay: qHTS cell viability counter screen (AID 1963581). Further: nearly all actives have a fitted effect of over 45% in size. Further: potency means the concentration at half of the fitted maximal effect. An outline of the steps:
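Following 5 h attachment, HCT-116 p53RE-bla cells took up compound for 16 h at 37 C; the reporter was read with B/G FRET substrate (2 h RT), and viability then via CellTiter-Glo ATP luminescence.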

The nature of assay [11]: p53 small molecule agonists, cell-based qHTS assay (AID 1963582; active means well fitted activation curve with a large enough effect in the signal ratio in the repeat runs, not every such curve was filed as active; the % refers to the signal ratio). The method in brief: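 In this cell-based concentration-response screen, a p53 response element drives beta-lactamase; cells received DMSO-borne compounds after 5 h culture and were incubated a further 16 h before FRET substrate development.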
The target of assay [12] is 5-hydroxytryptamine receptor 2A (Homo sapiens) (UniProt P28223). The assay is described as follows: 5-hydroxytryptamine receptor 2A (HTR2A) small molecule antagonists, cell-based qHTS assay (AID 1963586). Further: nearly all actives have a fitted effect of over 45% in size. Further: potency means the concentration at half of the fitted maximal effect. An outline of the steps: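 Antagonist-mode intracellular calcium assay: DOI (4 nM) added after 5 min compound pre-incubation at room temperature to dye-loaded HTR2A-CHO cells. Fluorescence followed for 3 min, sampled every second.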
5-hydroxytryptamine receptor 2A (Homo sapiens), sequence (P28223 whole entry, looked up): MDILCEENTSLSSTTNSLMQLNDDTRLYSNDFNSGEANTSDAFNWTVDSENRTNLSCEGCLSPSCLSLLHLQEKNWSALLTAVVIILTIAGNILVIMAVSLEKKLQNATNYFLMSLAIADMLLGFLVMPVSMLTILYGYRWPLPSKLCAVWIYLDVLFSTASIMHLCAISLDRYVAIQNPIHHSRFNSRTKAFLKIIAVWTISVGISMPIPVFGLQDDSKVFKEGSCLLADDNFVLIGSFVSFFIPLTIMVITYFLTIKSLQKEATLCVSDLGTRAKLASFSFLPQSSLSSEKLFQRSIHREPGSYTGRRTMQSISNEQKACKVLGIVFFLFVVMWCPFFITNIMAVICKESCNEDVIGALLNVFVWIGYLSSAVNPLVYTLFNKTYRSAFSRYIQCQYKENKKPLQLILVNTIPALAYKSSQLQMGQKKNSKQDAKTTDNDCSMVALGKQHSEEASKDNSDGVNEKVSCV

For assay [13] the target is unchanged. The assay is described as follows: 5-hydroxytryptamine receptor 2A (HTR2A) small molecule agonists, cell-based qHTS assay (AID 1963587). Further: nearly all actives have a fitted effect of over 30% in size. An outline of the steps: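 Kinetic calcium-flux fluorescence (2 min, 1 sec intervals) after compound addition in agonist mode. HTR2A-CHO cells were cultured 18 h, then dye-loaded 1 h at 37 C.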
The target of assay [14] is Muscarinic acetylcholine receptor M1 (Homo sapiens) (UniProt P11229). In words: Cholinergic receptor muscarinic 1 (CHRM1) small molecule antagonists, cell-based qHTS assay (AID 1963588). Further: nearly all actives have a fitted effect of over 40% in size. The method in brief: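 CHRM1-CHO calcium-flux assay, antagonist mode. Cells were seeded 18 h, dye-loaded 1 h at 37 C and given compound for 5 min at RT, then acetylcholine was added at 50nM. FDSS fluorescence was read 3 min; 15 concentrations, three runs.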
Muscarinic acetylcholine receptor M1 (Homo sapiens), sequence (P11229 whole entry, looked up): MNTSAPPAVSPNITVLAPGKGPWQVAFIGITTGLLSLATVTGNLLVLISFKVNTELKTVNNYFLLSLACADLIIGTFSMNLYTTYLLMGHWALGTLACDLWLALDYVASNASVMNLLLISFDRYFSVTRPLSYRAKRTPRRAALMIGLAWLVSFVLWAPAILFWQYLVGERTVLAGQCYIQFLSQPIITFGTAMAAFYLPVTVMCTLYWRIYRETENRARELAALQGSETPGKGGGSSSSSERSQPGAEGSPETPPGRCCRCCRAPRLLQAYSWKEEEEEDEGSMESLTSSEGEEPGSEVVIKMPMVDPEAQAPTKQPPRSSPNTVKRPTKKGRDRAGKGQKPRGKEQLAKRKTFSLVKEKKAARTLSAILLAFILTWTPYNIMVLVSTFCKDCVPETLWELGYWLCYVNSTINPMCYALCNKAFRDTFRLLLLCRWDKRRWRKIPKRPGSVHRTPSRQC

Assay [15] has the same target. The assay is described as follows: Cholinergic receptor muscarinic 1 (CHRM1) small molecule agonists, cell-based qHTS assay (AID 1963589). Further: nearly all actives have a fitted effect of over 35% in size. The method in brief:
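Measures agonist-induced intracellular calcium rise. Stable human CHRM1 CHO line, 1 h dye load at 37 C, compounds from DMSO, kinetic fluorescence read.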

Assay [16] can be described thus: cAMP Responsive Elements (CRE) small molecule agonists, cell-based qHTS assay (AID 1963590). The method in brief:
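A CRE-responsive beta-lactamase reporter in HEK 293T cells was used. Treatment ran 3 h at 37 C; detection used LiveBLAzer B/G FRET substrate for 2 h at room temperature.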

The nature of assay [17]: cAMP Responsive Elements (CRE) small molecule antagonists, cell-based qHTS assay (AID 1963591; active means well fitted inhibition curve with a large enough effect in the signal ratio in the repeat runs, not every such curve was filed as active; the % refers to the signal ratio). An outline of the steps:
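HEK293T cells carrying a CRE-driven beta-lactamase reporter receive compound and NKH477 (0.25 uM final) for 3 h. Fluorescence from LiveBLAzer B/G FRET substrate is read after 2 h at room temperature.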

Assay [18] concerns the target Beta-2 adrenergic receptor (Homo sapiens) (UniProt P07550). In words: Adrenergic beta2 receptor (ADRB2) small molecule antagonists, cell-based qHTS assay (AID 1963592). Further: series mostly up to about 92 µM; nearly all actives have a fitted effect of over 50% in size. The method in brief:
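Cells (CHO, stable ADRB2 overexpression) incubated 18-20hr at 37C; compounds added from DMSO; agonist mix (1nM isoproterenol, 100uM IBMX, 25uM Ro-20-1724) added; 0.5hr RT; d2-cAMP and anti-cAMP-cryptate added; 1hr RT; 665/615 nm read.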

For assay [19] the target is unchanged. The assay is described as follows: Adrenergic beta2 receptor (ADRB2) small molecule agonists, cell-based qHTS assay (AID 1963593).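 Further: CHO cells stably overexpressing human ADRB2.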 An outline of the steps: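 CHO cells stably over-expressing ADRB2 were plated overnight at 37C, then dosed with compounds plus a stimulation mix containing 100uM IBMX and 25uM Ro-20-1724 for 0.5hr at room temperature. cAMP was measured by HTRF competition, 1hr.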

Assay [20] has as its target D(2) dopamine receptor (Homo sapiens) (UniProt P14416). The assay is described as follows: Dopamine D2 receptor (DRD2) small molecule agonists, cell-based qHTS assay (AID 1963594). Further: nearly all actives have a fitted effect of over 35% in size. The method in brief:
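cAMP accumulation in DRD2-HEK293 cells measured by HTRF after 1 h detection; compounds added 10 min before NKH477 (200nM […]) forskolin-analogue stimulation, 30 min at room temperature, with Ro20-1724 present at 0.1 mM final.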

Molecules are shown by their SMILES. Values joined by “and” are separate entries in the source; they are usually repeats but may differ in a detail not shown here. Equal values may be shown once. Results filed as inconclusive are left out. Some compounds were tested as several samples or in several runs, with calls that do not always agree. Active and inactive are the calls of the source. Unless noted, the call rests on the fitted dose curve.

D(2) dopamine receptor (Homo sapiens), sequence (P14416 whole entry, looked up): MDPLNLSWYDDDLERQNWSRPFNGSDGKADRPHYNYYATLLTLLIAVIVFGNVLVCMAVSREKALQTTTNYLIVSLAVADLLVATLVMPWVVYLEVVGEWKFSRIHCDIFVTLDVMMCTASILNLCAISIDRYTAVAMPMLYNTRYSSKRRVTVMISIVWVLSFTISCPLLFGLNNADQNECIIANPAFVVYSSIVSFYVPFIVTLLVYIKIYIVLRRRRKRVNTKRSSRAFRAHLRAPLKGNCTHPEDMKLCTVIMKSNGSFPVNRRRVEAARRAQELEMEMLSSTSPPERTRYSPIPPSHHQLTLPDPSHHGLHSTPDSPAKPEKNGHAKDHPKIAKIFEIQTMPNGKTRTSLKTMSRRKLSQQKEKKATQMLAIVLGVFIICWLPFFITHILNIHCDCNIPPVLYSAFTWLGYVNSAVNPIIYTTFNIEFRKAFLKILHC
Beta-2 adrenergic receptor (Homo sapiens), sequence (P07550 whole entry, looked up): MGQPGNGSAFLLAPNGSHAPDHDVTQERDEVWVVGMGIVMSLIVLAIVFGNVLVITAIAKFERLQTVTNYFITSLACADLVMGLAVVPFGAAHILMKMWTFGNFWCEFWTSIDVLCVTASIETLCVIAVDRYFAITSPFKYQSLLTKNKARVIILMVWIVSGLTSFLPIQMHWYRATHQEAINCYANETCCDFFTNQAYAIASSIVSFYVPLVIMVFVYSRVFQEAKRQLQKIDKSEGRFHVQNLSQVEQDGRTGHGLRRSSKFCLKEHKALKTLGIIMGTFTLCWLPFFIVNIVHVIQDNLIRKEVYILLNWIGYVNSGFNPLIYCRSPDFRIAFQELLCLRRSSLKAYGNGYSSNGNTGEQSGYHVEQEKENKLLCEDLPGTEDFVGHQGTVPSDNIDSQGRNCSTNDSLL
KiSS-1 receptor (Homo sapiens), sequence (Q969F8 whole entry, looked up): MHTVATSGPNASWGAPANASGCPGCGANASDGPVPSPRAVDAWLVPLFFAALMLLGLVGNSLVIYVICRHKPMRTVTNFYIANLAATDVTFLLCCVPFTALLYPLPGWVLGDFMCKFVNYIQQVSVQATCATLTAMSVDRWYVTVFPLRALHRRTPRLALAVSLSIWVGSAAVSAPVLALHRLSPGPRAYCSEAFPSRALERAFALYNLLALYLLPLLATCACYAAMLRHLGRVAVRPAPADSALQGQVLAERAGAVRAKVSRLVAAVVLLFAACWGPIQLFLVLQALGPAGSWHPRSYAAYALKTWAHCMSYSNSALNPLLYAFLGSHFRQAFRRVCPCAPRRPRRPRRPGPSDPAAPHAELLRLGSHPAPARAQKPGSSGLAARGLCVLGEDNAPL

Take `CC1=CCC(O)(C(C)C)CC1` (centres undefined): the Potency result in assay [1], in [2], in assay [3], in assay [4], in assay [5] and in assay [6] was “inactive” each time. The Potency result in assay [7], in assay [8], in assay [9], in assay [10], in assay [11] and in assay [12] was “inactive” throughout. In addition, the Potency result in assay [13], in assay [14], in [15], in assay [16], in assay [17] and in [18] was “inactive” in each case. For the same molecule, the Potency entry in assay [19] and in assay [20] was “inactive” in each case.

With `C=C(C)C(=O)OCCNC(C)(C)C`, the Potency result in [1], in assay [2], in assay [3], in [4], in assay [5] and in [6] was “inactive” each time. Besides, the Potency entry in [7], in assay [8], in assay [9], in assay [10], in assay [11] and in assay [12] was “inactive” each time. Also, the Potency entry in assay [13], in assay [14], in [15], in assay [16], in assay [17] and in assay [18] was “inactive” throughout. Besides, the Potency result in [19] and in [20] was “inactive” throughout.

Regarding `Nc1cc([N+](=O)[O-])ccc1O`, the Potency entry in [1], in assay [2], in [3], in [4], in assay [5] and in assay [6] was “inactive” in each case. For the same molecule, the Potency entry in assay [7], in [8], in assay [9], in assay [11], in assay [12] and in assay [13] was “inactive” each time. The Potency result in [14], in [15], in assay [16], in [17], in assay [18] and in assay [19] was “inactive” throughout. Also, the Potency entry in assay [20] is “inactive”. In addition, in [10], the Potency entry is “inactive and 362 nM (active)”.

In the case of `CC12CC3CC(C)(C1)CC(N)(C3)C2`, the Potency result in assay [1], in [2], in [3], in [4], in [5] and in assay [6] was “inactive” throughout. Moreover, the Potency entry in [7], in [8], in [9], in assay [10], in assay [11] and in assay [12] was “inactive” in each case. Further, the Potency entry in assay [13], in assay [14], in assay [15], in [16], in assay [17] and in assay [18] was “inactive” each time. The Potency result in [19] is “inactive”.

`CC(C)(C)NCCO`: the Potency entry in assay [1], in assay [2], in [3], in assay [4], in [5] and in assay [6] was “inactive” each time. Also, the Potency result in [7], in assay [8], in [9], in [10], in assay [11] and in [12] was “inactive” in each case. Further, the Potency result in assay [13], in [14], in [15], in assay [16], in [17] and in assay [18] was “inactive” throughout. In addition, the Potency result in assay [19] and in assay [20] was “inactive” each time.

Consider `O=C(O)CCS`, for which the Potency entry in [1], in assay [2], in assay [3], in assay [4], in assay [5] and in assay [6] was “inactive” in each case. For the same molecule, the Potency result in assay [7], in assay [8], in [9], in assay [10], in assay [11] and in assay [13] was “inactive” in each case. For the same molecule, the Potency entry in assay [14], in assay [15], in assay [16], in assay [17], in assay [18] and in assay [19] was “inactive” each time. In addition, the Potency result in assay [20] was “inactive”. In assay [12], the Potency is 3.41 µM (active).

With `CN1C(=O)CC(C)(c2ccccc2)C1=O` (centres undefined), the Potency result in [1], in assay [2], in assay [3], in assay [4], in [5] and in assay [6] was “inactive” throughout. Further, the Potency result in assay [7], in assay [8], in assay [9], in assay [10], in assay [11] and in assay [12] was “inactive” throughout. Also, the Potency entry in [13], in [14], in assay [15], in [16], in [17] and in assay [18] was “inactive” throughout. The Potency result in [19] and in assay [20] was “inactive” throughout.

For the origin of these results see PubChem BioAssay (Tox21).
